# Data published in PubChem BioAssay (Tox21).
# Inconclusive results are not listed. Where a call stands in place of a potency, no number is given. Active and inactive are the calls of the source. Calls come from the whole dose curve; as a rule, active = well fitted activation curve with a large enough effect in the repeat runs; inconclusive = weak or mixed curves; inactive = flat fitted curve, though single readings scatter.
# Assay: A CellTox Green Cytotoxicity Assay to monitor cytotoxicity in HEK293 cells - 40 hour (AID 1224871); note: nearly all actives have a fitted effect of over 45% in size
# Settings: CellTox Green fluorescence; series mostly up to 76.8 µM
# Method in brief: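 Homogeneous no-lysis format: HEK293 cell suspension mixed with CellTox Green reagent, seeded, incubated 5 h at 37 C/5% CO2, then dosed by pintool with compound in DMSO.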
row,SMILES,Potency
1,O=S(=O)(O)c1cc(O)c(O)c(S(=O)(=O)O)c1,inactive
2,CCC1C(=O)OCC1Cc1cncn1C (configuration not stated),inactive
3,C[C@H]1[C@H](NC(=O)/C(=N/OC(C)(C)C(=O)O)c2csc(N)n2)C(=O)N1S(=O)(=O)O (stereo in doubt),inactive
4,Nc1ccn([C@@H]2O[C@H](CO)[C@@H](O)C2O)c(=O)n1 (some centres not stated),inactive
5,CC1=NN(c2cc(S(=O)(=O)O)ccc2Cl)C(=O)C1N=Nc1ccccc1 (configuration not stated),inactive
6,O=S(=O)(O)c1cccc(S(=O)(=O)O)c1,inactive
7,CCN[C@H]1C[C@H](C)S(=O)(=O)c2sc(S(N)(=O)=O)cc21,inactive
8,NCCCC(N)(C(=O)O)C(F)F (configuration not stated),inactive
9,CCC(C(=O)NC(=O)NC(C)=O)c1ccccc1 (configuration not stated),inactive
10,CC(C)NNC(=O)c1ccncc1,inactive
11,NCCCC[C@H](N[C@@H](CCc1ccccc1)C(=O)O)C(=O)N1CCC[C@H]1C(=O)O,inactive
12,CC1=CC(=O)[C@H]2C[C@@H]1C2(C)C,inactive
13,CN(C)C(=O)Oc1cccc([N+](C)(C)C)c1,inactive
14,CC[C@H]1OC(=O)[C@H](C)[C@@H](O[C@H]2C[C@@](C)(OC)[C@@H](O)[C@H](C)O2)[C@H](C)[C@@H](O[C@@H]2O[C@H](C)C[C@H](N(C)C)[C@H]2O)[C@](C)(OC)C[C@@H](C)C(=O)[C@H](C)[C@@H](O)[C@]1(C)O,inactive
15,COC(=O)C1=C(C)NC(C)=C(C(=O)OC(C)C)C1c1cccc2nonc12 (configuration not stated),inactive
16,CCCCCCCCCCCCCCC(=O)O,inactive
17,CN1CCC(=C2c3ccccc3CCc3cccnc32)CC1,inactive
